Reference: PubChem BioAssay AID1159580 (chemical genetic matrix, 2015)
In all, about 5,500 compounds went through this assay and about 2,000 (36%) were called active. About 18% were inconclusive and are not listed. No stated cut-off is given here; in the data, active means normalized growth mostly below about 0.91 (no sharp cut-off); inconclusive means no clear call, values can overlap the other calls; inactive means mostly above about 0.92. The list shows a part of the results.

Test: chemical genetic growth profiling, strain panel (AID 1159580);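 further: tested at 20 µM; growth read once vehicle control cultures reached saturation at 30 °C; 1 = growth at the plate median or of vehicle wells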
Details: growth OD

Measured: normalized growth

COc1cc(NS(=O)(=O)c2ccc(N)cc2)nc(OC)n1
inactive: S. cerevisiae deletion strains, locus YJR066W, strain TOR1, stronger effect = lower value 0.933 | S. cerevisiae deletion strains, locus YKL009W, strain mrt4, stronger effect = lower value 0.985 | S. cerevisiae deletion strains, locus YKL068W, stronger effect = lower value 0.984 | S. cerevisiae deletion strains, locus YKL085W, strain MDH1 (second series), stronger effect = lower value 0.991 | S. cerevisiae deletion strains, locus YKL085W, strain MDH1, stronger effect = lower value 0.991 | S. cerevisiae deletion strains, locus YKL160W, strain elf1, stronger effect = lower value 0.969 | S. cerevisiae deletion strains, locus YKL190W, strain CNB1, stronger effect = lower value 0.999 | S. cerevisiae deletion strains, locus YKR001C, strain vps1, stronger effect = lower value 1 | S. cerevisiae deletion strains, locus YKR026C, strain gcn3, stronger effect = lower value 0.973 | S. cerevisiae deletion strains, locus YKR091W, strain srl3, stronger effect = lower value 0.982 | S. cerevisiae deletion strains, locus YLL001W, strain dnm1, stronger effect = lower value 0.982 | S. cerevisiae deletion strains, locus YLL026W, stronger effect = lower value 0.992 | S. cerevisiae deletion strains, locus YLL041C, strain sdh2, stronger effect = lower value 0.992 | S. cerevisiae deletion strains, locus YLR027C, strain aat2, stronger effect = lower value 0.988 | S. cerevisiae deletion strains, locus YLR039C, strain RIC1, stronger effect = lower value 0.997 | S. cerevisiae deletion strains, locus YLR058C, strain SHM2, stronger effect = lower value 0.982 | S. cerevisiae deletion strains, locus YLR102C, strain apc9, stronger effect = lower value 0.985 | S. cerevisiae deletion strains, locus YLR113W, strain HOG1, stronger effect = lower value 0.961 | S. cerevisiae deletion strains, locus YLR221C, strain rsa3, stronger effect = lower value 0.986 | S. cerevisiae deletion strains, locus YLR258W, strain gsy2, stronger effect = lower value 0.979 | S. cerevisiae deletion strains, locus YLR262C, strain YPT6 (second series), stronger effect = lower value 0.952 | S. cerevisiae deletion strains, locus YLR262C, strain YPT6, stronger effect = lower value 0.97 | S. cerevisiae deletion strains, locus YLR268W, strain sec22, stronger effect = lower value 0.98 | S. cerevisiae deletion strains, locus YLR320W, strain mms22, stronger effect = lower value 0.972 | S. cerevisiae deletion strains, locus YLR330W, strain CHS5, stronger effect = lower value 0.984 | S. cerevisiae deletion strains, locus YLR342W, strain FKS1 (second series), stronger effect = lower value 0.95 | S. cerevisiae deletion strains, locus YLR342W, strain FKS1, stronger effect = lower value 0.986 | S. cerevisiae deletion strains, locus YLR357W, strain rsc2, stronger effect = lower value 0.921 | S. cerevisiae deletion strains, locus YLR370C, strain arc18, stronger effect = lower value 0.977 | S. cerevisiae deletion strains, locus YLR371W, strain rom2, stronger effect = lower value 0.982 | S. cerevisiae deletion strains, locus YLR384C, strain iki3, stronger effect = lower value 0.97 | S. cerevisiae deletion strains, locus YLR418C, strain cdc73, stronger effect = lower value 0.969 | S. cerevisiae deletion strains, locus YML016C, strain PPZ1, stronger effect = lower value 0.983 | S. cerevisiae deletion strains, locus YML032C, strain rad52, stronger effect = lower value 0.983 | S. cerevisiae deletion strains, locus YML120C, strain ndi1, stronger effect = lower value 0.972 | S. cerevisiae deletion strains, locus YML124C, strain tub3, stronger effect = lower value 0.988 | S. cerevisiae deletion strains, locus YMR058W, strain fet3, stronger effect = lower value 0.996 | S. cerevisiae deletion strains, locus YMR078C, strain ctf18, stronger effect = lower value 0.984 | S. cerevisiae deletion strains, locus YMR125W, strain sto1, stronger effect = lower value 0.978 | S. cerevisiae deletion strains, locus YMR129W, stronger effect = lower value 0.983 | S. cerevisiae deletion strains, locus YMR205C, strain PFK2, stronger effect = lower value 0.971 | S. cerevisiae deletion strains, locus YMR223W, strain ubp8, stronger effect = lower value 0.987 | S. cerevisiae deletion strains, locus YMR231W, strain pep5, stronger effect = lower value 0.982 | S. cerevisiae deletion strains, locus YMR307W, strain GAS1, stronger effect = lower value 0.933 | S. cerevisiae deletion strains, locus YNL067W, strain RPL9B, stronger effect = lower value 1.01 | S. cerevisiae deletion strains, locus YNL071W, strain lat1, stronger effect = lower value 0.975 | S. cerevisiae deletion strains, locus YNL153C, strain GIM3, stronger effect = lower value 1.04 | S. cerevisiae deletion strains, locus YNL183C, strain NPR1, stronger effect = lower value 0.943 | S. cerevisiae deletion strains, locus YNL209W, strain ssb2, stronger effect = lower value 0.97 | S. cerevisiae deletion strains, locus YNL233W, strain BNI4, stronger effect = lower value 1 | S. cerevisiae deletion strains, locus YNL248C, strain rpa49, stronger effect = lower value 0.969 | S. cerevisiae deletion strains, locus YNL250W, strain rad50, stronger effect = lower value 0.988 | S. cerevisiae deletion strains, locus YNL271C, strain bni1, stronger effect = lower value 0.978 | S. cerevisiae deletion strains, locus YNL298W, strain CLA4, stronger effect = lower value 0.962 | S. cerevisiae deletion strains, locus YNL307C, strain MCK1, stronger effect = lower value 0.981 | S. cerevisiae deletion strains, locus YNL322C, strain KRE1 (second series), stronger effect = lower value 0.976 | S. cerevisiae deletion strains, locus YNL322C, strain KRE1, stronger effect = lower value 0.996 | S. cerevisiae deletion strains, locus YNR049C, strain mso1, stronger effect = lower value 0.979 | S. cerevisiae deletion strains, locus YNR052C, strain pop2, stronger effect = lower value 0.986 | S. cerevisiae deletion strains, locus YOL006C, strain TOP1, stronger effect = lower value 1.05 | S. cerevisiae deletion strains, locus YOL012C, strain htz1 0.758 | S. cerevisiae deletion strains, locus YOL147C, strain pex11, stronger effect = lower value 0.978 | S. cerevisiae deletion strains, locus YOR001W, strain rrp6, stronger effect = lower value 0.988 | S. cerevisiae deletion strains, locus YOR061W, strain CKA2, stronger effect = lower value 0.977 | S. cerevisiae deletion strains, locus YOR069W, strain VPS5, stronger effect = lower value 0.985 | S. cerevisiae deletion strains, locus YOR070C, strain gyp1, stronger effect = lower value 0.981 | S. cerevisiae deletion strains, locus YOR080W, strain dia2, stronger effect = lower value 0.966 | S. cerevisiae deletion strains, locus YOR083W, strain WHI5, stronger effect = lower value 0.981 | S. cerevisiae deletion strains, locus YOR106W, strain vam3, stronger effect = lower value 0.977 | S. cerevisiae deletion strains, locus YOR136W, strain idh2, stronger effect = lower value 0.991 | S. cerevisiae deletion strains, locus YOR144C, strain elg1, stronger effect = lower value 0.992 | S. cerevisiae deletion strains, locus YOR184W, strain ser1, stronger effect = lower value 0.991 | S. cerevisiae deletion strains, locus YOR231W, strain MKK1, stronger effect = lower value 0.968 | S. cerevisiae deletion strains, locus YOR265W, strain rbl2, stronger effect = lower value 0.992 | S. cerevisiae deletion strains, locus YOR270C, strain vph1, stronger effect = lower value 0.965 | S. cerevisiae deletion strains, locus YOR290C, strain snf2, stronger effect = lower value 0.991 | S. cerevisiae deletion strains, locus YOR316C, strain cot1, stronger effect = lower value 0.988 | S. cerevisiae deletion strains, locus YPL051W, strain arl3, stronger effect = lower value 0.973 | S. cerevisiae deletion strains, locus YPL055C, strain LGE1, stronger effect = lower value 1.03 | S. cerevisiae deletion strains, locus YPL078C, strain atp4, stronger effect = lower value 0.965 | S. cerevisiae deletion strains, locus YPL106C, strain sse1, stronger effect = lower value 0.976 | S. cerevisiae deletion strains, locus YPL240C, strain hsp82, stronger effect = lower value 0.98 | S. cerevisiae deletion strains, locus YPL241C, strain CIN2, stronger effect = lower value 0.994 | S. cerevisiae deletion strains, locus YPL256C, strain CLN2, stronger effect = lower value 0.966 | S. cerevisiae deletion strains, locus YPR119W, strain clb2, stronger effect = lower value 0.989 | S. cerevisiae deletion strains, locus YPR141C, strain kar3, stronger effect = lower value 0.982 | S. cerevisiae deletion strains, locus YPR163C, strain tif3, stronger effect = lower value 0.973 | S. cerevisiae deletion strains, locus YPR167C, strain met16, stronger effect = lower value 0.986 | S. cerevisiae deletion strains, strain wtn01, stronger effect = lower value 0.981 | S. cerevisiae strains, strain wild type, stronger effect = lower value 0.991
